ChEMBL document CHEMBL4888484, “Replenishing the malaria drug discovery pipeline: Screening and hit evaluation of the MMV Hit Generation Library 1 (HGL1) against asexual blood stage Plasmodium falciparum ,using a nano luciferase reporter read-out” (2022)
The whole screen tested about 4,800 compounds, of which about 410 (8.5%) showed an effect of 50% or more. The sample as a whole holds a higher share of strong results than the screen did.

Test system: Plasmodium falciparum
Experiment: Confirmatory screen in NF54 pLDH assay, in single point, at 2uM, 72h
Assay type: functional, Erythrocyte
Settings: timepoint 72 hour

| Compound | % Inhibition [%] |
| --- | --- |
| COc1ccc(-c2csc(-n3cc(C4=CCN(CCO)CC4)cn3)n2)cc1 | 40 |
| O=C1NC(=O)C2(Cc3cccc(F)c3N3CCC(c4ccccc4)CC32)C(=O)N1c1ccccc1 (centres undefined) | -18 |
| COc1cc(OCC(=O)N2CCN([C@@H](C)Cc3ccccc3)CC2)cc(OC)c1OC | 3 |
| c1ccc2c(CCNC3(c4nnnn4C4CCCCC4)CCCCC3)c[nH]c2c1 | 16 |
| CN1CC2CN(Cc3ccccc3)CC(C1)C2=O | -5 |
| Clc1ccc(C2CC(c3cccnc3)Nc3ncnn32)cc1 (centres undefined) | -11 |
| CCC(CC)c1cc([C@H]2CN3CC[C@H]2C[C@@H]3CO)nc(-c2ccncc2)n1 | 24 |
| O=C(NC[C@H]1C[C@@H]2CC[N@]1C[C@@H]2CN1CCC(Cc2ccccc2)CC1)Nc1ccccc1 | 27 |
| CN(C)c1ccccc1NS(=O)(=O)c1c(Br)cc2[nH]c(=O)oc2c1Cl | 2 |
| CN1CCC(N(C)C2CCCCC2N(C)C(=O)Cc2ccc(O)cc2)CC1 (centres undefined) | 4 |
| C=CCCC(CN1C[C@H]2CC=CC[C@H]2C1)Oc1ncc(F)cn1 (some centres undefined) | 64 |
| CCCC(=O)N(C(=O)CCC)c1ccc2[nH]c(=O)oc2c1 | -1 |
| O[C@@]1(Cc2ccccc2)CN2CCC1CC2 | 3 |
| CN1CC[C@]2(CCN(c3ccnc4ccsc34)C2)C1 | 97 |
| O=C(NCc1ccc(Br)cn1)[C@H]1NCC12CCCC2 | 4 |
| COC(=O)CNc1cc(C)c([C@@](O)(C(=O)OC)C(F)(F)F)cc1OC | 6 |
| CCOc1ccccc1NC(=O)c1cn(Cc2ccc(N)cc2)cn1 | 6 |
| CCN(CC)C(=O)Oc1cc2nnnn2nc1-c1ccccc1 | 6 |
| COc1ccc(CCN2C(=O)NC(=O)[C@@]3(Cc4c(ccc5ccccc45)N(C)C3)C2=O)cc1OC | 6 |
| CCN1C[C@]2(COC)CC[C@H](OC)[C@@]34C5C[C@@H]6[C@@H](OC)C[C@@](O)(C5[C@H]6OC(=O)c5ccccc5)[C@@H](CC23)C14 (some centres undefined) | 13 |
| Cc1cc(C(=O)NC2CC(C)n3ccnc32)nn1C(C)C (centres undefined) | 70 |
| Cc1ccccc1[C@H](C)NC1=NCCO1 | 6 |

| Compound | % Inhibition [%] |
| --- | --- |
| COCCn1ccc(C(=O)N[C@H]2CCc3nc(C(C)C)nn3C2)n1 | 1 |
| Cc1ccc(C2CC(c3cccnc3)Nc3ncnn32)cc1 (centres undefined) | 7 |
| CCCS(=O)(=O)NC[C@H]1C[C@@H]2CCN1C[C@@H]2c1cc(C(CC)CC)nc(-c2ccncc2)n1 | 25 |
| O=C(Cc1noc2ccccc12)N1CC2CCCC(C1)N2 | 11 |
| O=C1NC(=O)C2(Cc3cc(C(F)(F)F)ccc3N3CCCCC32)C(=O)N1c1ccccc1 (centres undefined) | -21 |
| CCc1nsc(N2CCC3CCC(C2)N3C)n1 (centres undefined) | -12 |
| COc1ccc(N2C[C@H]2c2ccncc2)cc1 | 12 |
| Cn1cc(Br)cc1C(=O)C(Cl)(Cl)Cl | -6 |
| O=C(Cc1cnc2ccccn12)N1C[C@H]2CC[C@@H](C1)N(Cc1ccccn1)C2 | 20 |
| CNCCc1cc(OC)c(OC)c2c1ccc1cc(OC)c(OC)cc12 | 7 |
| C[C@@H]1N=C(c2ccccc2)c2cc(Cl)ccc2N(CC(=O)Nc2cccc(C(F)(F)F)c2)C1=O | 11 |
| CN1CC2(CN(Cc3cnc4ccc(Cl)cn34)C2)OC1=O | 6 |
| Cc1ccc(CN2CC(=O)N(C)CC23CCCCC3)nc1 | -19 |
| c1cc(N2CC[C@@]3(CCCNC3)C2)c2sccc2n1 | 98 |
| COC(=O)c1cc(OC)cc2[nH]c(=O)oc12 | -17 |
| O=C1CCN(C(=O)c2ccc(F)c(Cl)c2)CC1 | 13 |
| CN(C)C(=O)Oc1cccc2ccc(CN3CCC(N4CCN(c5ccc(C(F)(F)F)cn5)CC4)CC3)nc12 | 5 |
| CCC(CC)c1cc([C@H]2CN3CC[C@H]2C[C@@H]3CNC(=O)Cc2cccs2)nc(-c2ccncc2)n1 | 7 |
| COC(=O)COc1ccc(C#N)c(Cl)c1 | 1 |
| C=CC1CN2CCC1CC2C12Nc3ccccc3C1(O)CCO2 (centres undefined) | -15 |
| C=CCN(C)C[C@H]1CN2CC[C@H]1C[C@@H]2CNC(=O)Nc1ccc(OC(F)(F)F)cc1 | 17 |
| O=C(N1CCN(C(c2ccccc2)c2ccccc2)CC1)C(O)(c1ccccc1)c1ccccc1 | -14 |

| Compound | % Inhibition [%] |
| --- | --- |
| CC(C)(C)CC(C)(C)NCc1cccnc1 | -1 |
| CCC(CC)c1cc([C@H]2CN3CC[C@H]2C[C@@H]3CNS(=O)(=O)Cc2ccccc2)nc(-c2ccncc2)n1 | 60 |
| O=C1CCN(C(=O)c2ccc(Cl)c(Cl)c2)CC1 | 12 |
| Cc1ccc(Cl)c(NC(=O)N2CCC[C@H](c3n[nH]c(=O)o3)C2)c1 | 2 |
| C[C@@H](Cc1ccc(O)cc1)NCc1cc[nH]n1 | 12 |
| CN1CCc2nc3ccc(F)cc3c(C(N)=O)c2C1 | -10 |
| Cc1cc(=O)c(OCC(=O)N2CCN([C@@H](c3ccccc3)c3ccc(Cl)cc3)CC2)c[nH]1 | 74 |
| O=c1[nH]c2cc(NS(=O)(=O)c3ccc(C4CCCCC4)cc3)ccc2o1 | -14 |
| O=S(=O)(NC12CCCC1CNC2)c1onc(C2CC2)c1Cl (centres undefined) | 97 |
| Cc1c(C(=O)N2CCC3(CC2)OCCO3)oc2ccc3c(c12)[C@@H](O)CC1(CCCCC1)O3 | 10 |
| CN(C)[C@@H](Cn1c(=O)[nH]c2ccccc2c1=O)c1ccco1 | -13 |
| CC(CCc1ccccc1)N1C(=O)NC(=O)C2(Cc3c(ccc4ccccc34)N(C)C2)C1=O (centres undefined) | 6 |
| COc1cnc(C(F)(F)F)nc1N1CCNCC1 | 9 |
| CC(C)N1C(=O)NC(=O)C2(Cc3ccccc3N3CCN(Cc4ccccc4)CC32)C1=O (centres undefined) | 19 |
| CN1CCC2(CC1)CNc1ccccc12 | 0 |
| CCn1cnc2c(N3C4CCC3C(C(=O)OC(C)(C)C)C4)ncnc21 (centres undefined) | -8 |
| CC(=O)N(C1CCN(Cc2ccccc2)CC1)C1(C(=O)Nc2ccc3[nH]ccc3c2)CCN(C)CC1 | 101 |
| CC1CNCC(C)N1Cc1csc(C2CC2)n1 (centres undefined) | -9 |
| O=C(c1ccccc1)c1cc(Cl)ccc1NC(=O)[C@H]1CC(=O)N(c2ccc(F)cc2)C1 | 96 |
| CC(C)(C)NC(=O)C1CC2CCCCC2CN1 (centres undefined) | 2 |
